Test results: PubChem BioAssay
Active and inactive are the calls of the source.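 Rule for the calls: active = at least 20% inhibition of 6-phosphogluconate dehydrogenase activity; inactive = the rest.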

biological target: 6-phosphogluconate dehydrogenase, decarboxylating (Homo sapiens) (UniProt P52209); assay: inhibition of human phosphogluconate dehydrogenase – biochemical, recombinant enzyme, NADPH absorbance, primary screen (AID 1159550); conditions: recombinant 6PGD, NADPH absorbance 341 nm; at 10 µM; hits give high values
Sequence (P52209 whole entry, looked up): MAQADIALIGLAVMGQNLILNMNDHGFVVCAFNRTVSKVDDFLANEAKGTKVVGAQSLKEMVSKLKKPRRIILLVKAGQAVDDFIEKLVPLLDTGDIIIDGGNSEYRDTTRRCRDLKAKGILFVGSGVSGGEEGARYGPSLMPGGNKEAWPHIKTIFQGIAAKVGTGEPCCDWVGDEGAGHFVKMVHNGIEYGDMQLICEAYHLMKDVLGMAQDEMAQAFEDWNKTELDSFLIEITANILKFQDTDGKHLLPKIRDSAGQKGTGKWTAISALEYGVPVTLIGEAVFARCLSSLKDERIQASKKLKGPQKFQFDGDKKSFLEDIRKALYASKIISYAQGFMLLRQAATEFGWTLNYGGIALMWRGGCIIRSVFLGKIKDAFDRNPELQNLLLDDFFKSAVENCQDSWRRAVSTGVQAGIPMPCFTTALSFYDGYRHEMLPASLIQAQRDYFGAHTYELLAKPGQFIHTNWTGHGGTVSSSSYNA

Compound | inhibition
CC(=O)C1CCC2C3CC=C4CC(O)CCC4(C)C3CCC12C (stereo not given) | -15.3% (inactive)
COc1ccc2c(=O)ccoc2c1 | -1.53% (inactive)
O=C(O)Cc1cc(I)c(Oc2cc(I)c(O)c(I)c2)c(I)c1 | -3.72% (inactive)
C[C@H]1O[C@H]1P(=O)(O)O | 6.14% (inactive)
CC(=O)O[C@H]1CC[C@]2(C)C3=CC(=O)[C@@]4(C)C(C[C@@H]5OC6(OCC(C)CC6Br)C(C)[C@@H]54)C3CC[C@H]2C1 (stereo not given in full) | 6.67% (inactive)
CC(=O)N[C@H]1[C@H]([C@H](O)[C@H](O)CO)O[C@](O)(C(=O)O)C[C@@H]1O | -6.71% (inactive)
CCC(C)C(N)C1=NC(C(=O)NC(CC(C)C)C(=O)NC(CCC(=O)O)C(=O)NC(C(=O)NC2CCCCNC(=O)C(CC(N)=O)NC(=O)C(CC(=O)O)NC(=O)C(Cc3cnc[nH]3)NC(=O)C(Cc3ccccc3)NC(=O)C(C(C)CC)NC(=O)C(CCCN)NC2=O)C(C)CC)CS1 (stereo not given) | -5.55% (inactive)
Oc1cc(O)cc(/C=C/c2ccccc2)c1 | -1.17% (inactive)
C=C1CCC(=O)C(C)CCC2C1CC2(C)C (stereo not given) | 14.7% (inactive)
COc1c(C(C)C)oc2cc3oc(=O)ccc3cc12 | 2.98% (inactive)
CC(=O)O[C@@H]1CC2C(C)(C)C(=O)CC[C@]2(C)C2CC[C@]3(C)C(=CC(=O)O[C@H]3c3ccoc3)[C@@]21C (stereo not given in full) | 14.2% (inactive)
N[C@@H](Cc1cnc[nH]1)C(=O)Nc1ccc2ccccc2c1 | -4.42% (inactive)
CC(C)=CCc1c(O)cc(C)oc1=O | -5.39% (inactive)
Oc1cc(O)c2c(c1)O[C@H](c1cc(O)c(O)c(O)c1)[C@H](O)[C@H]2c1c(O)cc(O)c2c1O[C@H](c1cc(O)c(O)c(O)c1)[C@H](O)[C@H]2c1c(O)cc(O)c2c1O[C@H](c1cc(O)c(O)c(O)c1)[C@H](O)C2 | 11.5% (inactive)
NC[C@@H]1OC(O[C@@H]2[C@@H](O)[C@H](O[C@H]3[C@@H](O)[C@H](N)C[C@H](N)[C@H]3O[C@H]3O[C@H](CN)[C@H](O)[C@H](O)[C@H]3N)O[C@@H]2CO)[C@H](N)[C@@H](O)[C@H]1O (stereo not given in full) | -6.73% (inactive)
